In the supplement of paper PMC3334620:
The full ranking holds about 33,000 sequences; the median of “E-score (-0.5 to 0.5)” is about -0.01, and the highest 2% start at about 0.26. This is one part of a sample in which the highest values are shown more often than they occur.

target: Ste12 (UniProt P13574); test: PBM E-score (8-mer binding enrichment) (E-score (-0.5 to 0.5)); higher = stronger / more preferred TF binding; settings: protein concentration: 200 nM; construct: GST-DNA-binding domain
Summary of the method: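 Yeast transcription factors, full-length or as DNA-binding domains, were expressed with a GST tag using PURExpress in vitro transcription/translation. At about 100-200 nM they were applied to universal all-10-mer Agilent arrays, double-stranded by primer extension on fresh or once-stripped slides. Fluorescent anti-GST detected bound protein, and masliner normalised the scans. E-scores for ungapped eight-base words, pooled with reverse complements, came from the Universal PBM Analysis Suite.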

UniProt P13574, sequence (P13574 whole entry, the tested form may be a part): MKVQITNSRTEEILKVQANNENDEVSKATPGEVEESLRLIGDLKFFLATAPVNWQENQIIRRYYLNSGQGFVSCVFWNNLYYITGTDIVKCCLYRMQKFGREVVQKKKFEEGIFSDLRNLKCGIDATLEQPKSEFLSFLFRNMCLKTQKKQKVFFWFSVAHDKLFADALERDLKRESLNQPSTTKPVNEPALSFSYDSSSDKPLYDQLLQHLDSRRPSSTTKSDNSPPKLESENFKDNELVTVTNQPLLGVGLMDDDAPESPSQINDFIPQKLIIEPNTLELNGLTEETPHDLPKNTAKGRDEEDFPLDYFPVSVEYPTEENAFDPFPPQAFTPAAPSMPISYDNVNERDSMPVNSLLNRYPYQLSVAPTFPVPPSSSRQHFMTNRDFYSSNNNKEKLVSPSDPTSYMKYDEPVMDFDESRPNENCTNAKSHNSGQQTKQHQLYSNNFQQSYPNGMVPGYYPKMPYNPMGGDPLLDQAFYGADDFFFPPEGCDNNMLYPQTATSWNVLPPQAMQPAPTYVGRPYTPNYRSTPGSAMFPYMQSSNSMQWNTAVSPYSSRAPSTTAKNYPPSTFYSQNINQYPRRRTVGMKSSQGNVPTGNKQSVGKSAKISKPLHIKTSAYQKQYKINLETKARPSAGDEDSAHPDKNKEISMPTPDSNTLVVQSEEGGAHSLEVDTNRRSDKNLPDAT

Sequence | PBM E-score
AGGGCTTC | -0.0834
CATATATG | 0.18
GGTAACCA | -0.12
AAAAGAAC | 0.126
GGCGGGGA | 0.407
GATAAACC | 0.0557
ACATACAC | 0.0702
CCAAAATA | 0.21
GATGGTTA | -0.0584
ACCCGTCC | -0.0354
ATAATTAA | 0.276
AACAAGCC | -0.125
CGTTAGGA | 0.0933
GGTTGAGA | -0.103
CTAAAAAG | 0.218
ATGAAAAA | 0.305
ATGGACGG | -0.00997
AACCAATC | 0.259
GCCTGAAA | 0.273
ACCCATCC | 0.00204
GTGTTCCA | 0.141
ATAAAAAG | 0.315
CTTTGCTA | 0.162
GAAAAATC | 0.201
AGGGTGGA | -0.218

Sequence | PBM E-score
ACGCAGGG | -0.0649
CTCTTTAA | -0.122
CCTCTTTC | -0.0876
CACGGCAC | -0.113
CCGGAACC | 0.0511
ACCCCTGA | 0.128
GGTTCATA | -0.0487
ATGTTTTG | 0.335
CAAAGCGA | 0.0708
GAGTGAAA | 0.204
CAAACAGA | 0.12
ATCGAGTA | -0.0649
CCATGAAA | 0.252
GAGCGATC | -0.105
GGATTGCA | 0.117
ACACAAAT | 0.108
GGAGCTTA | -0.219
ACGAAACG | 0.31
CGATTCGC | 0.0897
CTCAAAAA | 0.178
TCCTAAGA | -0.00559
CTATGAAG | 0.0327
ATATGATA | 0.271
AGACATAA | 0.101
GAAACCGA | 0.267

Sequence | PBM E-score
GTTTAAAC | 0.214
AATCTCAT | 0.165
ACCTCATC | -0.0717
GTGTTGCA | 0.159
GACAAACA | 0.0473
CGTCACAA | 0.108
AGAAACAC | 0.121
GTAACAGA | 0.334
ATGATACA | 0.294
AAACATAT | 0.273
CCAGGAGA | -0.24
CCATGCCC | -0.0778
GTCTCTCA | -0.184
GCCTGCGC | -0.119
CAAGTCTG | -0.0972
CACTCCCA | 0.0996
GGCAATGA | -0.192
ACTGAGCC | -0.00502
CGCAAGGC | 0.049
AAATATTC | 0.14
AACAAACA | 0.269
ATCGCACA | 0.0146
CAAATAAC | 0.283
AAAACAAA | 0.293
ATTAAATG | 0.19

Sequence | PBM E-score
AAAATAAT | 0.293
CCGCAGGA | -0.0635
AAACGTGA | 0.312
CAGATCAA | 0.00349
CTTATGAA | 0.204
AGTTTGCG | 0.122
AAAAACGA | 0.272
TCCACCCA | -0.0525
CGTTTCCA | 0.301
GAGTATCC | -0.127
ATATTGCA | 0.104
CGCGCGCG | 0.262
CCAAAAAC | 0.216
TACTGAAA | 0.358
TCAGTGCA | 0.0371
AGTAATAG | 0.0705
GTGAACGA | 0.047
GTTTTCAA | 0.32
AGGTGGGA | -0.049
AGCTAGCT | -0.0845
ACTAAAGC | 0.0971
CTATGAAA | 0.211
ATGTCTTA | 0.134
TGGAAAAA | 0.302
AACAGCCA | -0.019

Sequence | PBM E-score
GTCTCAAA | 0.218
GGCCCCAC | -0.181
ATGAGAGC | -0.126
ATTGAAAT | 0.233
GCTTGAAA | 0.198
AAATGCAC | -0.00999
GGATTTAA | 0.243
AATTTTTG | 0.321
GCCACGAC | 0.0374
GATCGTGC | 0.0893
TCACTTAA | 0.191
ATGTCTCC | -0.0509
GAAAGAAC | -0.00643
CATTAATA | 0.251
AATAAATA | 0.21
TCAAACAA | 0.266
AACCAATA | 0.195
GTGGGCGA | -0.0639
GCCCCTCA | 0.0515
ATTTTCAA | 0.193
ATTTCGAA | 0.253
AAAGTACC | -0.0428
CCGCGGCC | 0.174
CATTTCAC | 0.099
CAAACCTA | 0.0393

Sequence | PBM E-score
CCCGAGTC | 0.0359
ACCGTTTC | 0.3
AGTCCATC | -0.306
ACAAGTTC | -0.00961
AAGTAGCA | 0.0754
CGTTGAAA | 0.185
TATGAAGA | 0.0389
GAAACGCC | 0.288
CACACCAG | 0.0883
TATTTACA | 0.101
GCCGCCGC | -0.0603
ACCCACCA | 0.0136
GATCAACA | -0.0858
ATACTAGG | 0.119
TGATTAAA | 0.158
AGTGAAAG | 0.126
CCGAAACC | 0.142
AGCGAGAT | 0.119
AATTTAAA | 0.269
ATTTGAAC | 0.123
TACCAGAA | 0.253
TAATTAAA | 0.173
GAAAGAAA | 0.297
CTCTAAAA | 0.0605
ATTTTTAG | 0.175

Sequence | PBM E-score
TAAAATAA | 0.269
CCCTGAAC | 0.0241
GCAAGCAC | -0.125
TCCTCCCA | -0.0691
CATGAAAA | 0.237
AAGAAGAG | -0.00818
ACCCACCT | 0.0687
TATATGAA | 0.17
AACTCCGC | -0.0808
GCCACCCC | -0.0121
CACACCCG | 0.0642
CACGGGCG | 0.00735
AAGAGCTC | -0.0902
CTGGGGGC | -0.233
TAACATGA | 0.098
ACTGTTTA | 0.165
CGCCCTTA | -0.0507
AGATCTCA | 0.0566
ACCTTCTC | 0.0171
GTTTCATA | 0.481
AGCTGGGG | -0.136
GAAGGTTA | -0.115
AACAGCAG | 0.0314
CGTTTCTA | 0.166
ATGCCTCC | -0.0978

Sequence | PBM E-score
AAGAAGAA | 0.123
GCTAGACA | -0.118
ACGTAAAA | 0.161
GCCGCTTA | 0.0462
AGCCATGC | -0.0768
GGGGCGGA | 0.404
CAAATACC | 0.185
AACCAAAA | 0.324
CGCGGGTA | 0.0349
TACTTCCA | 0.0198
GGTTTCGA | 0.193
AGTTTTAA | 0.212
ATGAAAAC | 0.349
CGCCAACA | -0.0261
AAAATGCA | 0.00439
CATTTTAC | 0.254
ATAATTTG | 0.212
AGAACATC | -0.0976
ATTAAAAC | 0.313
AGTTTCAT | 0.428
CGCCCACA | 0.197
ATTCGACG | 0.087
ACGTCTAC | -0.118
GGTTTCAC | 0.386
GAATGATC | 0.00293

Sequence | PBM E-score
CCAATCCG | 0.281
TCCTAGCA | -0.0629
ATGTTTTC | 0.172
ATTGTTAG | 0.0697
TATTGAAA | 0.304
CAGCCATC | -0.0408
CATAGCGG | -0.207
CCAATCTC | 0.0596
CTTGTGTA | 0.0226
GGCAAGCC | -0.0158
ACTTAGAT | -0.0771
TCCCAGAA | -0.0433
AAATTGTT | 0.186
ATAGACGC | 0.0365
CACGTTTA | -0.00355
CCAATATA | -0.103
GCCTAAGC | -0.358
ATTATGAA | 0.265
CATTAAAC | 0.191
GTATCGTA | 0.0508
TCAAACCA | 0.278
GTTTTATA | 0.399
ATAAGCAA | 0.148
GAGAGAGA | -0.0897
AAACTTTG | 0.217

Sequence | PBM E-score
AATTTTAT | 0.217
AAATTTAA | 0.289
TTCTGAAA | 0.365
AGTAAAAT | 0.122
ACATGCAT | 0.0142
GCCTCAGC | -0.226
CATGGCAA | 0.0424
CGACCTTA | 0.111
CCGCGCGA | 0.169
CGAAAAAA | 0.308
TCTGAAAA | 0.12
GTTCCGAA | 0.137
CGTTTCCC | 0.165
AAGCGAGA | 0.108
TAAACTAA | 0.148
ATTAAAGC | 0.0638
AAACAACA | 0.287
CGCCTACA | 0.0882
GGGACACA | 0.17
AAAAATCA | 0.254
AAAGCGCC | -0.0182
CGAATGAA | 0.084
TGTTATAA | 0.283
ATCTCTCG | -0.0464
GAGTAAGC | -0.0348

Sequence | PBM E-score
CTAACGCA | -0.0702
AACGTGGT | -0.0847
AGTGTAGG | 0.00693
GTATGGAC | -0.0968
AAACGCTA | 0.112
CGCAGGCA | -0.062
ATCTACGG | -0.0913
AAAACACG | 0.304
CAATTCTC | 0.00128
ATATATAC | 0.271
AAACGTTG | 0.111
ATTCGAAC | 0.105
CTCCCAGA | -0.165
ATTACAAA | 0.165
TCAGGTCA | -0.015
AAATATAA | 0.224
CTTTGCAC | -0.0246
CAGGGTAG | -0.114
AACTCAAA | 0.266
AATATCAG | 0.0475
CAAGGAGG | -0.075
GAGTTGTA | -0.0493
GCATTAAA | 0.111
GGTTTGAA | 0.297
AAATATGT | 0.226

Sequence | PBM E-score
TATAAAAA | 0.27
GGTCTTCA | -0.164
AAGAATGA | 0.209
TATGATAA | 0.131
GGTTTTCA | 0.311
TGATACAA | 0.339
TGTAAAAA | 0.334
CAGTTACA | 0.0929
AACTACTT | -0.00699
AACTGAAC | 0.0813
CATATATA | 0.283
TCCACAGA | 0.124
AAGCAGTG | 0.0293
TTGTGAAA | 0.342
AACAGAAA | 0.311
AGTGACAG | -0.057
GTGATACA | 0.195
CCGCCCCA | 0.417
ACGACTAT | -0.0677
ACTGGTCC | -0.0777
AAGTTTTG | 0.116
TATAAATA | 0.228
GATTTCAA | 0.159
ACTGGGTG | -0.107
CGGAATAC | 0.134

Sequence | PBM E-score
ACAGCCAG | -0.178
AGAACAAA | 0.312
AACGACCA | -0.0479
CTTGAACC | -0.0679
GAATGAAC | 0.016
CATAAGGC | -0.0753
GGGTGGAC | -0.226
AATGATAG | 0.194
TGTTTCAA | 0.484
ATATTCAT | 0.227
CGCGCGGA | 0.0633
CGAAACAG | 0.244
ATTCGTAA | 0.166
AGGCTCGG | -0.112
AACGGTGA | -0.122
CGCCCCAG | 0.0509
ATGTAAAT | 0.113
GATCGATA | 0.0823
ATTATTAC | 0.269
CGGTTTGC | 0.0736
CAATCCCG | 0.321
AAGTAAAC | 0.0949
CACTTAAA | 0.287
ATTTCACG | 0.122
CCAAGAAC | -0.11

Sequence | PBM E-score
CTGTCAAG | -0.2
CTTAGCAC | -0.0994
AATAAAAC | 0.245
CCAGCTAC | -0.091
TAACGTAA | 0.191
AATGTTAG | -0.00616
CTAACAGA | 0.153
AAACACTA | 0.273
ACGCTGTG | -0.038
AAGCTAGC | -0.242
ACAAAGAT | 0.0339
CTTCGCTC | -0.224
CGCGCGCC | 0.157
ATGTAATA | 0.217
GGTGTTGA | -0.0828
GTGCGCAA | -0.0274
AGACCACA | -0.0546
CATGAAAG | -0.00226
ATAGCCTG | -0.0913
